Assay [1] is described as follows: ATG_GLI_CIS: Attagene CIS-FACTORIAL HepG2 Assay for human Zinc Finger Protein GLI1 (AID 2282945). Particulars: HepG2, Attagene cis-factorial reporter mRNA, GLI element; actives raise or lower the signal. The method in brief:
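HepG2 cells transiently transfected with cis-promoter multiplexed reporter units report endogenous transcription factor activity. After 24 h chemical exposure, reporter mRNA was quantified by RT-PCR, 6-FAM labelling, HpaI digestion and capillary electrophoresis, with bidirectional fitting against DMSO.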

Assay [2] deals with Bile acid receptor (Homo sapiens) (UniProt Q96RI1). Nature of the assay: ATG_IR1_CIS: Attagene CIS-FACTORIAL HepG2 Assay for human Nuclear Receptor Subfamily 1 Group H Member 4 (NR1H4), IR1 submotif (AID 2282946). Particulars: IR1 reporter transcription, actives raise or lower the signal. In a few lines:
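Readout: reporter transcript levels by RT-PCR with fluorescent capillary electrophoresis, from HepG2 cells transiently transfected with multiplexed cis-regulated reporters and dosed 24 h. Gain- or loss-of-signal fitted versus DMSO negative control.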

Assay [3] is described as follows: ATG_GRE_CIS: Attagene CIS-FACTORIAL HepG2 Assay for human Glucocorticoid Response Elements (GRE) (AID 2282947). Particulars: HepG2 GRE cis-reporter, Attagene multiplex mRNA; actives raise or lower the signal. The method in brief:
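HepG2, transient cis-reporter transfection, 24 h. Reporter mRNA: RT-PCR then CE, fluorescence. Fit both directions vs DMSO.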

A short description of assay [4]: ATG_ISRE_CIS: Attagene CIS-FACTORIAL HepG2 Assay for human Interferon Regulatory Factor 1 (IRF1) binding to an Interferon-Stimulated Response Element (ISRE) (AID 2282948). Particulars: HepG2 ISRE cis-reporter (Attagene), mRNA transcription readout; actives raise or lower the signal. In a few lines:
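Uses HepG2 liver cells transfected with cis-regulated reporters and measures mRNA 24 h post-dosing through RT-PCR, primer-extension labelling and capillary electrophoresis, with DMSO as negative control.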

The nature of assay [5]: ATG_M_32_CIS: Attagene CIS-FACTORIAL HepG2 Assay for M32 Transcription Factor (Internal Marker) (AID 2282949).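 Note: background control marker of the multiplexed CIS panel rather than a real target.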 The note with it: HepG2 Attagene cis-factorial M32 reporter, mRNA; actives raise or lower the signal. The method in brief:
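Using DMSO as baseline, bidirectional curve fits were applied to reporter mRNA signals. These came from transiently transfected HepG2 cells exposed for 24 h, with RNA analysed by RT-PCR, FAM primer extension, HpaI digestion and CE.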

Assay [6] can be described thus: ATG_M_06_CIS: Attagene CIS-FACTORIAL HepG2 Assay for M06 Transcription Factor (Internal Marker) (AID 2282950). Particulars: HepG2 Attagene CIS-FACTORIAL M06 internal marker reporter; actives raise or lower the signal. In a few lines:
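HepG2 cells transiently transfected with cis-regulated multiple reporter transcription units were exposed to chemical for 24 h; reporter mRNA was quantified by RT-PCR, 6-FAM primer labelling, HpaI digestion and capillary electrophoresis, fitted bidirectionally against DMSO.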

Assay [7] has as its target Hypoxia-inducible factor 1-alpha (Homo sapiens) (UniProt Q16665). Nature of the assay: ATG_HIF1a_CIS: Attagene CIS-FACTORIAL HepG2 Assay for human Hypoxia Inducible Factor 1 (HIF1A) (AID 2282951). The note with it: HepG2 Attagene cis-factorial HIF1a reporter transcription; actives raise or lower the signal. The method in brief:
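In this multiplexed cell assay, HepG2 cells bearing transfected cis reporters are dosed for 24 h and reporter mRNA is read by RT-PCR plus capillary electrophoresis; signal increases and decreases are both scored against DMSO.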

The target in assay [8] is Heat shock factor protein 1 (Homo sapiens) (UniProt Q00613). Nature of the assay: ATG_HSE_CIS: Attagene CIS-FACTORIAL HepG2 Assay for human Heat Shock Transcription Factor 1 (HSE) (AID 2282953). The note with it: HepG2 HSE cis-reporter, Attagene RNA transcription; actives raise or lower the signal. The method in brief: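 HepG2 cells transiently transfected with multiple reporter transcription units under cis-regulatory promoter control, measuring endogenous transcription factor activity. After 24 h chemical exposure, reporter mRNA quantified by RT-PCR, fluorescent labelling, HpaI digestion and capillary electrophoresis; bidirectional fit versus DMSO.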

Assay [9] is described as follows: ATG_MRE_CIS: Attagene CIS-FACTORIAL HepG2 Assay for human Metal Responsive Element (MRE) (AID 2282954). The note with it: HepG2 MRE cis-reporter transcription, Attagene multiplex; actives raise or lower the signal. The method in brief: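 Readout: capillary electrophoresis of 6-FAM-labelled, HpaI-digested RT-PCR reporter products. System: HepG2 cells carrying transient multiplexed cis reporters, dosed 24 h. Analysis: bidirectional fit, DMSO baseline.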

Assay [10] is described as follows: ATG_PBREM_CIS: Attagene CIS-FACTORIAL HepG2 Assay for human Phenobarbital-responsive Enhancer Module (PBREM) (AID 2282955). Particulars: HepG2 PBREM cis-reporter, Attagene multiplexed transcription; actives raise or lower the signal. In a few lines:
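After a 24 h incubation with test chemical, transfected HepG2 cells yield total RNA; reporter-specific RT-PCR products are fluorescently labelled, HpaI-digested and resolved by capillary electrophoresis against ROX size standards.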

The target in assay [11] is Paired box protein Pax-6 (Homo sapiens) (UniProt P26367). Nature of the assay: ATG_Pax6_CIS: Attagene CIS-FACTORIAL HepG2 Assay for human Paired Box 6 (PAX6) (AID 2282956). Particulars: HepG2 CIS-FACTORIAL PAX6 reporter transcription, RNA readout; actives raise or lower the signal. The method in brief:
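DMSO-referenced bidirectional fits of reporter mRNA fluorescence; HepG2 with transient cis-promoter MRTUs, 24 h post-dose, RT-PCR plus capillary electrophoresis detection.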

A short description of assay [12]: ATG_PXRE_CIS: Attagene CIS-FACTORIAL HepG2 Assay for human Pregnane X Receptor Element (PXRE) (AID 2282957). The note with it: HepG2 Attagene CIS-FACTORIAL PXRE reporter, mRNA; actives raise or lower the signal. The method in brief: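 Read-out: fluorescence of reporter-specific RT-PCR products resolved by capillary electrophoresis, fitted bidirectionally relative to DMSO. Human HepG2 liver cells carried transfected cis-promoter reporter units and were exposed to chemicals for 24 h.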

Assay [13] can be described thus: ATG_PPRE_CIS: Attagene CIS-FACTORIAL HepG2 Assay for human Peroxisome Proliferator-activated Response Element (PPRE) (AID 2282958). Particulars: HepG2 PPRE cis-element reporter, Attagene transcription factor profiling; actives raise or lower the signal. The method in brief:
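Multiplexed reporter transcription units under cis-regulatory promoters were transfected into HepG2 cells to capture endogenous factor activity. A 24 h incubation preceded RNA isolation and fluorescent RT-PCR fragment analysis.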

Assay [14] in a line: ATG_RORE_CIS: Attagene CIS-FACTORIAL HepG2 Assay for human RAR-related Orphan Receptor Element (RORE) (AID 2282959). The note with it: HepG2 Attagene cis-factorial RORE reporter, mRNA; actives raise or lower the signal. In a few lines: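 Fluorescence intensity of reporter-specific cDNA fragments, separated by capillary electrophoresis, gives the signal. Source: HepG2 liver cells transiently transfected with cis-element reporters and exposed 24 h; DMSO-normalized bidirectional fit.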

The nature of assay [15]: ATG_Sox_CIS: Attagene CIS-FACTORIAL HepG2 Assay for human SRY-box transcription factor (SOX) (AID 2282960). Particulars: HepG2 Attagene cis-factorial SOX reporter, mRNA; actives raise or lower the signal. In a few lines:
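After 24 h of chemical treatment, transfected HepG2 reporter cells are lysed for total RNA. Transcript levels come from RT-PCR with labelled primer extension and capillary electrophoresis, analysed bidirectionally versus DMSO.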

The target in assay [16] is Transcription factor Sp1 (Homo sapiens) (UniProt P08047). Nature of the assay: ATG_Sp1_CIS: Attagene CIS-FACTORIAL HepG2 Assay for human Specificity Protein 1 (Sp1) (AID 2282961). Particulars: HepG2 Sp1 cis-reporter transcription, actives raise or lower the signal. In a few lines: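 Sp1-driven reporter mRNA, read as capillary electrophoresis fluorescence after RT-PCR, in transiently transfected HepG2 cells dosed for 24 h; signal change in either direction relative to DMSO.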

The nature of assay [17]: ATG_SREBP_CIS: Attagene CIS-FACTORIAL HepG2 Assay for human Sterol Regulatory Element Binding (SREBP) (AID 2282962). Particulars: HepG2 Attagene cis-factorial SREBP reporter, mRNA; actives raise or lower the signal. In a few lines:
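In this cis-format assay, HepG2 liver cells express reporters controlled by promoter elements responsive to native transcription factors. Exposure lasts 24 h; reporter mRNA fluorescence from capillary electrophoresis gives the signal, fitted bidirectionally against DMSO.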

Assay [18] has as its target Signal transducer and activator of transcription 3 (Homo sapiens) (UniProt P40763). The assay is described as follows: ATG_STAT3_CIS: Attagene CIS-FACTORIAL HepG2 Assay for human Signal Transducer and Activator of Transcription 3 (STAT3) (AID 2282963). Particulars: HepG2, Attagene cis-factorial STAT3 reporter transcription; actives raise or lower the signal. The method in brief:
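Uses human liver HepG2 transiently carrying cis-regulated reporter transcription units. Following 24 h dosing, reporter mRNA induction was detected by RT-PCR and capillary electrophoresis, analysed bidirectionally versus DMSO.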

Assay [19] in a line: ATG_TA_CIS: Attagene CIS-FACTORIAL HepG2 Assay for human TA Basal Promoter (AID 2282964). Particulars: HepG2 Attagene CIS-factorial TA basal promoter reporter; actives raise or lower the signal. The method in brief:
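HepG2 cells transiently transfected with multiplexed cis-promoter reporter units, dosed 24 h. Reporter mRNA measured by RT-PCR, 6-FAM labelling, HpaI digestion and capillary electrophoresis; bidirectional fit versus DMSO baseline, serving as background control.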

For assay [20], the target named is Hepatocyte nuclear factor 6 (Homo sapiens) (UniProt Q9UBC0). Nature of the assay: ATG_HNF6_CIS: Attagene CIS-FACTORIAL HepG2 Assay for human Hepatocyte Nuclear Factor 6 (HNF6) (AID 2282952). The note with it: HepG2 Attagene cis-factorial HNF6 reporter transcription; actives raise or lower the signal. In a few lines:
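Readout: fluorescent reporter-transcript fragments resolved by capillary electrophoresis after RT-PCR, reflecting endogenous factor activity in transfected HepG2. Exposure 24 h. Gain or loss of signal fitted bidirectionally against DMSO.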

Activity calls are given as the source filed them. Rule for the calls: active = hit-call score of the fitted dose curve at least 0.9, where 1 is the maximum; inactive = score below 0.9.

Chain of Transcription factor Sp1 (Homo sapiens) (P08047 whole entry, looked up): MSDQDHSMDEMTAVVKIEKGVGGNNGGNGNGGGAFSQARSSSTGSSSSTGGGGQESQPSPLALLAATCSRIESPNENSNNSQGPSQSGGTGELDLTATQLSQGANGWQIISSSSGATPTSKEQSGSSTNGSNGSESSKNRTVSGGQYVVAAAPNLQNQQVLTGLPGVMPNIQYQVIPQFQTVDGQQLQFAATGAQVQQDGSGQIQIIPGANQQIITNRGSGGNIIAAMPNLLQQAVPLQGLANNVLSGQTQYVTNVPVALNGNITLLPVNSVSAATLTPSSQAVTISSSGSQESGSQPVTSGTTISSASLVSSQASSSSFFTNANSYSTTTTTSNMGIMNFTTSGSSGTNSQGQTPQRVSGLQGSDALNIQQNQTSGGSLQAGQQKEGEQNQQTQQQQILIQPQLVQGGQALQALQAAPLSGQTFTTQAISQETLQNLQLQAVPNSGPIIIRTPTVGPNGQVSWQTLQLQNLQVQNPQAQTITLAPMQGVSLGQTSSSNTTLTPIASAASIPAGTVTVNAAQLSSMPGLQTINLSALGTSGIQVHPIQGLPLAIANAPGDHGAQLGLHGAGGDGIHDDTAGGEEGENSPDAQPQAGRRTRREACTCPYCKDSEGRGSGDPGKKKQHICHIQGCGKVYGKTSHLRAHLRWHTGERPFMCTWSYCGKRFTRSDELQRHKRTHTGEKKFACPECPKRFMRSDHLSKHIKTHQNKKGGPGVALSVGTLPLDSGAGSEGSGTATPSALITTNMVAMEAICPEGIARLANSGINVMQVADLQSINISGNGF
Chain of Signal transducer and activator of transcription 3 (Homo sapiens) (P40763 whole entry, looked up): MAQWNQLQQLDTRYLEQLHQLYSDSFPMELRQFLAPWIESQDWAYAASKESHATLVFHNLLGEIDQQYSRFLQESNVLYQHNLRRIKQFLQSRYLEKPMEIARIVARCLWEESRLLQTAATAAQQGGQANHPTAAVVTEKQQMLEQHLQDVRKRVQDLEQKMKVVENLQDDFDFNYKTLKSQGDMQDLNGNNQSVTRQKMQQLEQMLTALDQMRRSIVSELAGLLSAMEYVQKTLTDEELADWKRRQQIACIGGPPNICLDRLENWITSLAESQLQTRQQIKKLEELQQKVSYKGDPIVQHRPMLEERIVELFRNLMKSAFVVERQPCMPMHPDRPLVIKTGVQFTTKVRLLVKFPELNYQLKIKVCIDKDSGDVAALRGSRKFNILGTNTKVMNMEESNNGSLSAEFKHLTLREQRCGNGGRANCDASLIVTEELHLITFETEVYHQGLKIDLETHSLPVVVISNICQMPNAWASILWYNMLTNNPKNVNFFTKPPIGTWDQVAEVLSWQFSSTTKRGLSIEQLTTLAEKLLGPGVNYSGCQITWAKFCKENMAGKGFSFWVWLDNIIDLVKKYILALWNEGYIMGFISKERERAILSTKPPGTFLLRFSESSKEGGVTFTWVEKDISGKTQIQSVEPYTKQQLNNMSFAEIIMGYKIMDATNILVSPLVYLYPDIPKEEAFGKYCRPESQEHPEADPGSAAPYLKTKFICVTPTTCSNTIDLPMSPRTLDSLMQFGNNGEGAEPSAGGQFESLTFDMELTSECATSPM
Chain of Bile acid receptor (Homo sapiens) (Q96RI1 whole entry, looked up): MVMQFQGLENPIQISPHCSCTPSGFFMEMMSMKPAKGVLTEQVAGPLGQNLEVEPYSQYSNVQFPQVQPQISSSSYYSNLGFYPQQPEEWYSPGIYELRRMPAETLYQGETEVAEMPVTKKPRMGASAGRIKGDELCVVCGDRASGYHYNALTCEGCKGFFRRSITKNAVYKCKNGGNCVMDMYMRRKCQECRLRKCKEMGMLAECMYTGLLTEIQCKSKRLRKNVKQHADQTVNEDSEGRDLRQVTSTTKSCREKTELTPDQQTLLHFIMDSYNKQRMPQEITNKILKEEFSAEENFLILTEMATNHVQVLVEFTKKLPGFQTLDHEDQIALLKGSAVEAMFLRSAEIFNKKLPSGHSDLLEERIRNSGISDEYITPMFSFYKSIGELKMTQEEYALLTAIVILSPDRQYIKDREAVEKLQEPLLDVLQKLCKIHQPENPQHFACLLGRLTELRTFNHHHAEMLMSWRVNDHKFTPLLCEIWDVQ
Chain of Paired box protein Pax-6 (Homo sapiens) (P26367 whole entry, looked up): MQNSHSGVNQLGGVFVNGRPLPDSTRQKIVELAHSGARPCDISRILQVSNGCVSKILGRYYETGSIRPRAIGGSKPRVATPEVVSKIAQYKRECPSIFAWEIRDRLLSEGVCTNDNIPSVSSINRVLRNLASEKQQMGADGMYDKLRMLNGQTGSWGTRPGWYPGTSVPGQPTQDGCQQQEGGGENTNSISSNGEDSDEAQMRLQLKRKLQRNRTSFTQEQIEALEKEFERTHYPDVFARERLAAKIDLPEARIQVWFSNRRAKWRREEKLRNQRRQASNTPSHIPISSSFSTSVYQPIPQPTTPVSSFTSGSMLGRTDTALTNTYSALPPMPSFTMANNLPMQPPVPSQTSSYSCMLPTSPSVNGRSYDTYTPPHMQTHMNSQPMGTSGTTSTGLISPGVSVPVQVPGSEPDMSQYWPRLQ
Chain of Hepatocyte nuclear factor 6 (Homo sapiens) (Q9UBC0 whole entry, looked up, the tested form may be a part): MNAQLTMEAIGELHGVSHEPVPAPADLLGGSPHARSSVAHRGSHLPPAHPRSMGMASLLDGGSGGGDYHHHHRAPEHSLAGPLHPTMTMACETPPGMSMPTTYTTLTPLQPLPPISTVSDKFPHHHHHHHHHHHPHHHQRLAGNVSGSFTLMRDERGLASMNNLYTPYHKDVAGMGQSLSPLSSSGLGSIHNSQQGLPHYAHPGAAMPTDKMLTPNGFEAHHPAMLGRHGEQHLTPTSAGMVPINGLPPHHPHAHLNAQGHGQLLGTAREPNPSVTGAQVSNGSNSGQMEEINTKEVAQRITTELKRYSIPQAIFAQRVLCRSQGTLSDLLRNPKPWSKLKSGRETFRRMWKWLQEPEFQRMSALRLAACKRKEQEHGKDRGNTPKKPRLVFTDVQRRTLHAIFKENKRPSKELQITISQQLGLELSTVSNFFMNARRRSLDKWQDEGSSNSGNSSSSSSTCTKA
Chain of Hypoxia-inducible factor 1-alpha (Homo sapiens) (Q16665 whole entry, looked up): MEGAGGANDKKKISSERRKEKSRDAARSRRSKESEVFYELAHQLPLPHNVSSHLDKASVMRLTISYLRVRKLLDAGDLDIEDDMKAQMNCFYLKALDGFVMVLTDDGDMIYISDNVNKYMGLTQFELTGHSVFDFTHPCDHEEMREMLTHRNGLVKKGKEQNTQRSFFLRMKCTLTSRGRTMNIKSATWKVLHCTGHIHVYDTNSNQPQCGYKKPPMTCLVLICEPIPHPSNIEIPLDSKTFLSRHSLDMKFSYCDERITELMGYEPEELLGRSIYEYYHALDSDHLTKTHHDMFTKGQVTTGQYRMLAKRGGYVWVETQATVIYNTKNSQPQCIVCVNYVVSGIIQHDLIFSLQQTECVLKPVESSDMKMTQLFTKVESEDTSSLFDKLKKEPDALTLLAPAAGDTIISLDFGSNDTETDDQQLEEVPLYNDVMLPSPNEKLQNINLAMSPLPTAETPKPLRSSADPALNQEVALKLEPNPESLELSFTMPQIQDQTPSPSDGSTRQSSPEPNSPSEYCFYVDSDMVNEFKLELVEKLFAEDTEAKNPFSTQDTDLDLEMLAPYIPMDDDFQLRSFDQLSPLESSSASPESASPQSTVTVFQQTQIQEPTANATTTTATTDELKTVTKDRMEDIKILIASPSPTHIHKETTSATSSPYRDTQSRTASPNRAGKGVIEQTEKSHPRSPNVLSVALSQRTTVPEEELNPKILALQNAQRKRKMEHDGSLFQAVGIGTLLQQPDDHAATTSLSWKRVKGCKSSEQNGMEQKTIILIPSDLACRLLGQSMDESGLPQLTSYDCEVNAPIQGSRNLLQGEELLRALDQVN
Chain of Heat shock factor protein 1 (Homo sapiens) (Q00613 whole entry, looked up): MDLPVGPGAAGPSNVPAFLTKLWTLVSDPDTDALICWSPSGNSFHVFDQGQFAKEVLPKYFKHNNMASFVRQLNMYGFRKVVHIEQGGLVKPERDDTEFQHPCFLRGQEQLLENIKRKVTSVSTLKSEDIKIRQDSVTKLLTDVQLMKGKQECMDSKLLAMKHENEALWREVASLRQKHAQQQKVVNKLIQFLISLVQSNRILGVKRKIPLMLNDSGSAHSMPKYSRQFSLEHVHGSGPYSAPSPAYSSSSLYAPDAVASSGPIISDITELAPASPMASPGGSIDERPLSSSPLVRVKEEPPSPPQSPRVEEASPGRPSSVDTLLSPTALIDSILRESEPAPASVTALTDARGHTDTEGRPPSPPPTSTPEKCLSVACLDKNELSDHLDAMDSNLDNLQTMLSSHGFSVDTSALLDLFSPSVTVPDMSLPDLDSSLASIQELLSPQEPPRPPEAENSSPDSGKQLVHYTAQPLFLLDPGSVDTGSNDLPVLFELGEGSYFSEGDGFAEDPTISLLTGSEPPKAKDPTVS

As usually defined, the AC50 is the midpoint of the concentration-response curve, whichever way the signal moves. In the case of `COc1ccccc1O`, the call in assay [1], in assay [2], in [3], in assay [4], in assay [5] and in assay [6] was inactive. The call in [7], in [8], in [9], in assay [10], in assay [11] and in assay [13] was inactive. Also, the molecule was classed as inactive in [14], in assay [15], in [16], in assay [17], in assay [18] and in assay [19]. Moreover, the AC50 in [12] is 69.3 µM (active).
As for `CCO[Si](CCC#N)(OCC)OCC`, the outcome in [1], in assay [2], in assay [3], in [4], in [5] and in assay [6] was inactive. Moreover, the molecule was classed as inactive in assay [7], in assay [20], in assay [8], in assay [9], in assay [12] and in assay [14]. Moreover, the molecule was called inactive in [15], in assay [16], in assay [17], in assay [18] and in [19].
Consider `CC(C)(C)c1cc(CCC(=O)OCCSCCOC(=O)CCc2cc(C(C)(C)C)c(O)c(C(C)(C)C)c2)cc(C(C)(C)C)c1O`, for which the molecule was classed as inactive in assay [1], in assay [2], in assay [3], in assay [4], in assay [5] and in [6]. Also, the molecule was classed as inactive in assay [7], in assay [20], in assay [8], in assay [9], in [10] and in [11]. Besides, the outcome in assay [12], in assay [13], in assay [14], in assay [15], in [17] and in assay [18] was inactive. Besides, in assay [19], the molecule was classed as inactive.
Take `CC=CC(=O)C1=C(C)C=CCC1(C)C`: the result in assay [1], in assay [2], in assay [3], in assay [4], in assay [5] and in [6] was inactive. For the same molecule, the outcome in assay [7], in [20], in [8], in assay [9], in assay [10] and in assay [11] was inactive. For the same molecule, the outcome in assay [13], in [14], in assay [15], in assay [16], in assay [17] and in assay [18] was inactive. Further, the molecule was called inactive in assay [19]. Further, the AC50 in assay [12] was 55.4 µM (active).

The values above are taken from PubChem BioAssay (EPA / NIEHS).
